# High-throughput results from PubChem.
# The list is not random: actives were taken first. Their share in the collection is about 2.9%.
# Nrf2 block: Nrf2 qHTS screen for inhibitors | A549 ARE-Fluc reporter, luciferase luminescence, 18-24 h | Potency, µM (highest dose often 46 µM), without a hit: at the top dose activity change, negative = inhibition, most hits filed as inhibitors | 2.1% of 360,000 active; further: on the % scale 0 is the no-effect control and ±100 the full control effect; nearly all actives have a fitted effect of over 60% in size
#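 Nrf2 function is reported as luminescence of an ARE-controlled luciferase in A549 cells. Compounds were tested at several concentrations, and a CellTiter-Fluor read on the same wells flagged cytotoxicity.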
# Nrf2 activator: qHTS of Nrf2 Activators. AREc32 ARE-luciferase reporter (MCF7-derived line), luminescence, 24 h. 0.31% of 410,000 active. Potency, µM (doses to about 46.1 µM), for the others: at the highest dose activation, actives largely listed as activators. AID 624171, 2012; further: % of control where 0% means no effect; nearly all actives have a fitted effect of over 65% in size
#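 AREc32_Fluc, 1000 cells/well, OPTI-MEM + 5% FBS, o/n 37 deg C 5% CO2; 23 nL cpd by pin tool, 24 hr; Steady-Glo 30 min RT, luminescence.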
# A549 viability: Nrf2 qHTS screen for inhibitors: counterscreen for cytotoxicity. A549 ARE-Fluc cells, CellTiter-Fluor viability, 18-24 h. 0.16% of 390,000 active. Potency, µM (highest dose often 46 µM), for the others: top-dose activity change, negative = cytotoxicity, most hits filed as inhibitors. AID 504648, 2011; further: on the % scale 0 is the no-effect control and ±100 the full control effect
#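 Cytotoxicity counterscreen: CellTiter-Fluor fluorescence was measured in A549 ARE_Fluc cells after 18-24 h of compound exposure in a concentration series. The subsequent BugLite luminescent read reports ARE-luciferase activity.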
# ATXN2 expr inh: Primary qHTS for Inhibitors of ATXN expression. HEK-293 ATXN2-luciferase reporter, luminescence, 24 h. Potency, µM (highest dose often 57 µM), for inactives: top-dose activity change, negative = inhibition, most hits filed as inhibitors. 0.72% of 360,000 active. AID 1745845, 2022; further: on the % scale 0 is the no-effect control and ±100 the full control effect; nearly all actives have a fitted effect of over 55% in size
#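 ATXN2-luciferase reporter cells (luciferase flanked by upstream and downstream ATXN2 gene portions) were treated 24 h at 37 °C with compounds at up to 57 uM. SteadyGlo luminescence gave expression; GF-AFC fluorescence gave viability.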
# ATXN viability: Viability Counterscreen for Primary qHTS for Inhibitors of ATXN expression; 0.49% of 400,000 active; S2 cells (HEK-293 line with an ATXN2-luciferase reporter) viability, CellTiter-Fluor protease fluorescence, 24 h; AID 651635, 2014; Potency, µM (series often up to 56.7 µM), most hits filed as cytotoxic; further: nearly all actives have a fitted effect of over 40% in size
# Active calls of the source: *; i = inactive; ? = inconclusive; . = no result shown. The call rests on the fitted dose curve; in most records, active means well fitted curve in the direction sought with a large enough effect; inconclusive means small, poorly fitted or top-dose-only effect, or another doubt; inactive means no such curve, though single readings can be large; an effect the other way counts as inactive or inconclusive. Potency means the concentration at half of the fitted maximal effect.
SMILES,Nrf2 block,Nrf2 activator,A549 viability,ATXN2 expr inh,ATXN viability
CCOc1ccccc1-n1c(O)c(C=NCCCn2ccnc2)c(=O)[nH]c1=O,7%,0%,0%,15%,i
O=C(Cc1ccccc1)OCCN1CCCCC1,21%,-1%,-7%,6%,i
O=C(CCc1ccc(O)cc1)N1C[C@H]2C[C@@H](C1)c1cccc(=O)n1C2,1%,-1%,-4%,2%,i
C[C@H](CO)N1C[C@H](C)[C@@H](CN(C)Cc2ccc(-c3ccccc3)cc2)Oc2c(NC(=O)c3ccncc3)cccc2C1=O,21µM*,0%,-19%,?,?
COCCNC(=O)N1[C@H]2CC[C@@H]1C(C(=O)OC)=C(c1ccc(-c3ccccc3)c(F)c1)C2,18µM*,5%,-3%,?,?
CCOc1ccc(CCNC(=O)c2cc3c(-c4cccc(OC)c4)nn(C)c3s2)cc1OCC,18µM*,-1%,-8%,?,?
O=C(Nc1ccc(OC(=O)N2CCCC2)cc1)N1CCOCC1,5%,0%,3%,6%,i
COc1ccc(C2c3c(nc(C)[nH]c3=O)Oc3c2c(=O)oc2ccccc32)cc1 (configuration not stated),-18%,0%,-5%,-4%,i
COc1ccc(S(=O)(=O)Nc2cc([N+](=O)[O-])ccc2OC)cc1,-7%,1%,-14%,-31%,?
C=C1C(=O)OC2C1CCC(C)C1(O)C=CC(=O)C21C (configuration not stated),6%,-3%,-7%,11µM*,11µM*
COc1ccc(NS(=O)(=O)c2ccc3c(c2)CCCN3C(=O)C2CCC2)cc1OC,.,0%,-9%,?,?
CC1CC2(C)C(=CC1=O)CCC1C3CCC(C)(O)C3(C)CC3OC312 (configuration not stated),?,-1%,-7%,-14%,i
O=C1C(=O)c2ccccc2-c2ccccc21,18µM*,-3%,?,2.5µM*,2.8µM*
CN1CCN(c2ccc([N+](=O)[O-])c(N/N=C3\CN4CCC3CC4)c2)CC1,0%,0%,21µM*,-7%,10µM*
COC(=O)C1=C(c2ccc(OCc3ccccc3)cc2)C[C@@H]2CC[C@H]1N2C(=O)NCc1ccc2c(c1)OCO2,.,0%,.,-13%,?
COC(=O)C1=C(C(=O)OC)SC2(S1)C(C(=O)OC)=C(C(=O)OC)Sc1c2ssc1=O,?,?,?,18µM*,14µM*
O=C(COc1ccc2c3c(c(=O)oc2c1)CCC3)N1C[C@H]2C[C@@H](C1)c1cccc(=O)n1C2,-11%,4%,-3%,8%,i
CC[C@]12C=CCN3CCC4(c5cc(Br)c(OC)cc5N(C)C4[C@@](O)(C(=O)OC)[C@@H]1OC(C)=O)C32 (some centres not stated),?,-1%,-1%,.,i
CNc1ccc2nc3ccccc3[n+](C)c2c1,6.5µM*,0%,7.3µM*,.,10µM*
CCCCC[C@H]1CCCCC[C@H](O)C[C@H](O)[C@@H](O)/C=C/C(=O)O1,.,4%,.,-10%,i
C[N+]1(CCF)[C@@H]2CC[C@H]1CC(OC(=O)C(O)(c1ccccc1)c1ccccc1)C2 (some centres not stated),.,.,.,4%,i
CN(CCc1ccccn1)Cc1ccc(Cl)cc1,?,0%,?,-13%,i
COc1ccc(CCNc2nc3c(c(=O)n(C)c(=O)n3C)n2Cc2ccc(F)cc2)cc1OC,16µM*,5%,-14%,-17%,?
COC(=O)C1=C(c2ccc(F)cc2OCc2ccccc2)C[C@@H]2CC[C@H]1N2C(=O)NCCCc1ccccc1,16µM*,-1%,-17%,0%,?
